Data on 35 compounds can be found in PubChem BioAssay (EPA / NIEHS).

Broadly, the AC50 is the concentration at which the activity in the assay is half-maximal.

Records with an inconclusive call do not appear. Active and inactive are the calls of the source. Rule for the calls: active = hit-call score of the fitted dose curve at least 0.9, where 1 is the maximum; inconclusive = response in the unintended direction; inactive = score below 0.9.

System in the first assay: not listed separately
As to the kind of experiment: Tanguay_ZF_120hpf_TR_legacy: (Legacy) Oregon State University Tanguay Lab 120 Hour Post-fertilization zebrafish Assay for Touch Response (AID 2283667). Summed up: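 5D WT embryos; static exposure to 120 hpf, 28C, sealed/dark; DMSO 0.64% v/v final. TR scored present/absent; dead embryos excluded. Pos ctrl 5uM trimethyltin chloride.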
Turning to `COc1ccc(C(=CC(=O)N2CCOCC2)c2ccc(Cl)cc2)cc1OC`, the AC50 was 42400 nM (active).
Regarding `CCCCOC(=O)c1ccccc1C(=O)O`, the result was inactive.
On the same count and under the same terms, next, `CC(C1CC1)C(O)(Cn1cncn1)c1ccc(Cl)cc1` (stereo not given): “inactive”.
On the same count and under the same terms, as for `CCOC(=O)COc1cc(-c2nn(C)c(OC(F)F)c2Cl)c(F)cc1Cl`, the entry is “inactive”; as for `CCOP(=O)(NC(C)C)Oc1ccc(SC)c(C)c1` (stereo not given), “inactive”.
Take `C#CC(C)(C)NC(=O)c1cc(Cl)cc(Cl)c1`: the call was inactive.
The same measure, in the same setting: as for `CSc1nc(NC(C)C)nc(NC(C)C)n1`, the entry is “inactive”; as for `CCOP(=S)(OCC)SCCSCC`, “inactive”.
The same measure, in the same setting: as for `CC(Oc1cccc(Cl)c1)C(=O)O` (stereo not given), the entry is “inactive”.
On to `CC[C@H](C)[C@H]1O[C@]2(C=C[C@@H]1C)C[C@@H]1C[C@@H](C/C=C(\C)[C@@H](O[C@H]3C[C@H](OC)[C@@H](O[C@H]4C[C@H](OC)[C@@H](NC)[C@H](C)O4)[C@H](C)O3)[C@@H](C)/C=C/C=C3\CO[C@@H]4[C@H](O)C(C)=C[C@@H](C(=O)O1)[C@]34O)O2`, for which the AC50 is 47.9 nM (active).
On to `CCCCN(CC)c1c([N+](=O)[O-])cc(C(F)(F)F)cc1[N+](=O)[O-]`, for which the compound was classed as inactive.
For the compound `CCc1cccc(CC)c1N(COC)C(=O)CCl`, the outcome was inactive.
In the case of `CC(C)=CC1C(C(=O)OCN2C(=O)C3=C(CCCC3)C2=O)C1(C)C` (stereo not given), the result was inactive.
The same measure, in the same setting: as for `COc1cc(OC)nc(Sc2cccc(Cl)c2C(=O)O)n1`, the entry is “inactive”.
The same measure, in the same setting: as for `CC(COc1ccc(Oc2ccccc2)cc1)Oc1ccccn1` (stereo not given), the entry is “inactive”.
Still for that read-out and setting: as for `CC1=NNC(=O)N(/N=C/c2cccnc2)C1`, the entry is “inactive”; as for `CN(C)C(=O)Nc1cccc(C(F)(F)F)c1`, “inactive”; as for `CC(C)N(C(=O)SCC(Cl)=C(Cl)Cl)C(C)C`, “inactive”.
Regarding `CNC(=O)ON=C(SC)C(=O)N(C)C`, the call was inactive.
The same measure, in the same setting: next, `CCCCOC(=O)[C@@H](C)Oc1ccc(Oc2ccc(C#N)cc2F)cc1`: “inactive”; `O=C(O)c1cc(Oc2ccc(C(F)(F)F)cc2Cl)ccc1[N+](=O)[O-]`: “inactive”; `CC(=NC#N)N(C)Cc1ccc(Cl)nc1`: “inactive”.
Still for that read-out and setting: as for `C[N+]1(C)CCCCC1`, the entry is “inactive”; as for `CCc1cnc(C2=NC(C)(C(C)C)C(=O)N2)c(C(=O)O)c1` (stereo not given), “inactive”.
The same measure, in the same setting: next, `C#CCC1=C(C)C(OC(=O)C2C(C=C(C)C)C2(C)C)CC1=O` (stereo not given): “inactive”; `CCCOc1nn(C(=O)NS(=O)(=O)c2ccccc2C(=O)OC)c(=O)n1C`: “inactive”; `CCNc1nc(Cl)nc(NC(C)(C)C#N)n1`: “inactive”.
For the compound `CCOP(=O)(OCC)Oc1cc(C)nc(C(C)C)n1`, the result was inactive.
On to `CC(C)[C@H](C(=O)O[C@H](C#N)c1cccc(Oc2ccccc2)c1)c1ccc(Cl)cc1`, for which the AC50 was 5430 nM (active).
`CCCCSP(=O)(SCCCC)SCCCC`: the call was inactive.
`CCC(CC)Nc1c([N+](=O)[O-])cc(C)c(C)c1[N+](=O)[O-]`: the outcome was inactive.

Read-out in the next assay: sulfotransferase (SULT2A), SULT2A1 (gene 6822)
Description: CLD_SULT2A_6hr: CellzDirect (CLD) Gene Expression Assay for sulfotransferase (SULT2A) at 6 hours (AID 2283669).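 Note: hits raise transcript level above the DMSO vehicle baseline.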 Summed up:
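Primary human hepatocytes from two donor preparations were dosed daily with chemicals or 0.2% DMSO and harvested at 6 h. Transcript induction read by qNPA chemiluminescence, fitted for gain of signal relative to DMSO; morphology-based cytotoxicity annotated.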
As for `CC(C1CC1)C(O)(Cn1cncn1)c1ccc(Cl)cc1` (stereo not given), the result was inactive.
With `CCOC(=O)COc1cc(-c2nn(C)c(OC(F)F)c2Cl)c(F)cc1Cl`, the call was inactive.
Still for that read-out and setting: next, `C#CC(C)(C)NC(=O)c1cc(Cl)cc(Cl)c1`: “inactive”.
As to `CSc1nc(NC(C)C)nc(NC(C)C)n1`, the compound was classed as inactive.
Still for that read-out and setting: as for `CCOP(=S)(OCC)SCCSCC`, the entry is “inactive”; as for `CCCCN(CC)c1c([N+](=O)[O-])cc(C(F)(F)F)cc1[N+](=O)[O-]`, “inactive”; as for `CCc1cccc(CC)c1N(COC)C(=O)CCl`, “inactive”.
For the compound `CC(C)=CC1C(C(=O)OCN2C(=O)C3=C(CCCC3)C2=O)C1(C)C` (stereo not given), the compound was classed as inactive.
The same measure, in the same setting: next, `CC(COc1ccc(Oc2ccccc2)cc1)Oc1ccccn1` (stereo not given): “inactive”; `CC1=NNC(=O)N(/N=C/c2cccnc2)C1`: “inactive”; `CC(C)N(C(=O)SCC(Cl)=C(Cl)Cl)C(C)C`: “inactive”.
On the same count and under the same terms, as for `CNC(=O)ON=C(SC)C(=O)N(C)C`, the entry is “inactive”; as for `CNC(=O)ON=C(C)SC`, “inactive”; as for `CN1COCN(Cc2cnc(Cl)s2)C1=N[N+](=O)[O-]`, “inactive”.
Regarding `O=C(O)c1cc(Oc2ccc(C(F)(F)F)cc2Cl)ccc1[N+](=O)[O-]`, the AC50 is 4.42 nM (active).
As to `CC(=NC#N)N(C)Cc1ccc(Cl)nc1`, the compound was classed as inactive.
The same measure, in the same setting: next, `C#CCC1=C(C)C(OC(=O)C2C(C=C(C)C)C2(C)C)CC1=O` (stereo not given): “inactive”; `CCOP(=O)(OCC)Oc1cc(C)nc(C(C)C)n1`: “inactive”; `CC(C)[C@H](C(=O)O[C@H](C#N)c1cccc(Oc2ccccc2)c1)c1ccc(Cl)cc1`: “inactive”.
On the same count and under the same terms, as for `CSc1nnc(C(C)(C)C)c(=O)n1N`, the entry is “inactive”; as for `CCCCSP(=O)(SCCCC)SCCCC`, “inactive”; as for `C[Si](Cn1cncn1)(c1ccc(F)cc1)c1ccc(F)cc1`, “inactive”.
The same measure, in the same setting: next, `CCC(CC)Nc1c([N+](=O)[O-])cc(C)c(C)c1[N+](=O)[O-]`: “inactive”.

Read-out in the next assay: not listed separately
Description: CLD_ACTIN_24hr: CellzDirect (CLD) Gene Expression Assay for Baseline Control (Actin) at 24 hours (AID 2283670). Summed up: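 Primary human hepatocytes dosed over multiple concentrations with 0.2% DMSO vehicle; actin mRNA measured at 24 h by qNPA chemiluminescence. Background control endpoint, fitted as gain of signal versus DMSO.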
In the case of `CCOP(=S)(OCC)SCCSCC`, the result was inactive.
Same read-out and setting: as for `CC(Oc1cccc(Cl)c1)C(=O)O` (stereo not given), the entry is “inactive”; as for `CC[C@H](C)[C@H]1O[C@]2(C=C[C@@H]1C)C[C@@H]1C[C@@H](C/C=C(\C)[C@@H](O[C@H]3C[C@H](OC)[C@@H](O[C@H]4C[C@H](OC)[C@@H](NC)[C@H](C)O4)[C@H](C)O3)[C@@H](C)/C=C/C=C3\CO[C@@H]4[C@H](O)C(C)=C[C@@H](C(=O)O1)[C@]34O)O2`, “inactive”.
Still for that read-out and setting: next, `CNC(=O)ON=C(SC)C(=O)N(C)C`: “inactive”.
Still for that read-out and setting: as for `CNC(=O)ON=C(C)SC`, the entry is “inactive”; as for `CN1COCN(Cc2cnc(Cl)s2)C1=N[N+](=O)[O-]`, “inactive”; as for `CCCCOC(=O)[C@@H](C)Oc1ccc(Oc2ccc(C#N)cc2F)cc1`, “inactive”.
Turning to `C[N+]1(C)CCCCC1`, the call was inactive.
Still for that read-out and setting: next, `CCc1cnc(C2=NC(C)(C(C)C)C(=O)N2)c(C(=O)O)c1` (stereo not given): “inactive”; `CSc1nnc(C(C)(C)C)c(=O)n1N`: “inactive”.
On the same count and under the same terms, next, `C[Si](Cn1cncn1)(c1ccc(F)cc1)c1ccc(F)cc1`: “inactive”.
